# Paper PMC7862700, “An all-to-all approach to the identification of sequence-specific readers for epigenetic DNA modifications on cytosine”
# Experiments:
# Assay in all cases: DAPPL (digital affinity profiling via proximity ligation, sequencing); 10 mM Tris-HCl pH 7.5, 50 mM NaCl, 1 mM DTT, 4% glycerol, room temperature, 30 min; GST-TFs on glutathione beads, 16-mer random dsDNA library, 0.1% formaldehyde crosslink after washing; high values mean tight binding
# [1] = biological target: T1, FLI1 (Homo sapiens, UniProt Q01543 1-452); settings: protein: recombinant; tags: N-terminal GST; dsDNA, one strand shown
# T1 sequence: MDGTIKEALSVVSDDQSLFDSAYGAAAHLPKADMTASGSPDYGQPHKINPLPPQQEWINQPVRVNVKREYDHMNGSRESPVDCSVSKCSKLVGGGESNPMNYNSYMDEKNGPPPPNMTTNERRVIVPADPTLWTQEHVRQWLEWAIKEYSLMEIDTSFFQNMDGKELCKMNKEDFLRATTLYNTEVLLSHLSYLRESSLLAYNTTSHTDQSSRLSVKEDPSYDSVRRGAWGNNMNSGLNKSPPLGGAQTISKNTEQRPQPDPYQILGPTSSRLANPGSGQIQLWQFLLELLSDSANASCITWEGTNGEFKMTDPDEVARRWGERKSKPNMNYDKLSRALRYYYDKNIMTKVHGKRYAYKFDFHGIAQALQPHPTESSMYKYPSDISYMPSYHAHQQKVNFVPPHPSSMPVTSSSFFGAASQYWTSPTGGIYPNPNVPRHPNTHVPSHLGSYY
# How it was run: (§1)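 Each value of binding signal is a hexamer's read frequency for a factor divided by the same hexamer's frequency in the tag-only sample. Barcoded, bead-captured GST fusions of human transcription factors made in yeast were pooled with that sample and incubated with 200 nmole of a random double-stranded 16-mer DNA library in Tris/NaCl/DTT/glycerol buffer at room temperature for 30 min. Washing, 0.1% formaldehyde crosslinking, proximity ligation, PCR and Illumina NextSeq500 sequencing followed.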
# [2] = biological target: T2, ELK1 (Homo sapiens, UniProt P19419 1-428); settings: protein: recombinant; tags: N-terminal GST; dsDNA, one strand shown
# T2 sequence: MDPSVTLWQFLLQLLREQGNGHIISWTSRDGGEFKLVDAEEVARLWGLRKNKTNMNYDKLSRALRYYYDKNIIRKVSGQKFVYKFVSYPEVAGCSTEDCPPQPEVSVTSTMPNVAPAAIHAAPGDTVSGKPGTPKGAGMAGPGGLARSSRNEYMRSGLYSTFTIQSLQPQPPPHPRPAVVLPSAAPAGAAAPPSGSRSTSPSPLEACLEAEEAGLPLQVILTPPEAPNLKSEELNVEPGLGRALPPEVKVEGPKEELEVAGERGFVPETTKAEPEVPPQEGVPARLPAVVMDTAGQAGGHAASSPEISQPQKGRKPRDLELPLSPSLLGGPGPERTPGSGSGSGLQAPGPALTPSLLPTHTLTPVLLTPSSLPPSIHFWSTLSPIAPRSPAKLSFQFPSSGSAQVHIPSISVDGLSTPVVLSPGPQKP
# How it was run: as §1
# [3] = biological target: T3, GABPA (Homo sapiens, UniProt Q06546 1-454); settings: protein: recombinant; tags: N-terminal GST; dsDNA, one strand shown
# T3 sequence: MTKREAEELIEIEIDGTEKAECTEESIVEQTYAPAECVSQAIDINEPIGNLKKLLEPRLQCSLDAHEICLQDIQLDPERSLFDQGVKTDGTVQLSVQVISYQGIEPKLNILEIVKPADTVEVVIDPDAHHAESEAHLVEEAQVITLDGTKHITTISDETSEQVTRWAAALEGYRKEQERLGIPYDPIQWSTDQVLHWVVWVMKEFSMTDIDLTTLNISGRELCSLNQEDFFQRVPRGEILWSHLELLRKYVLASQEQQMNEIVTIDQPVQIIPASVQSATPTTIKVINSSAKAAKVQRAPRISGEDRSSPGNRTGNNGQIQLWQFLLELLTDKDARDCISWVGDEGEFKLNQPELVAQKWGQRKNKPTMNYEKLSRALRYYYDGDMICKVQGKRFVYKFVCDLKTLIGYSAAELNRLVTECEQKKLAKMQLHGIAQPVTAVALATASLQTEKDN
# How it was run: as §1
# [4] = biological target: T4, ERG (Homo sapiens, UniProt P11308 1-479); settings: protein: recombinant; tags: N-terminal GST; dsDNA, one strand shown
# T4 sequence: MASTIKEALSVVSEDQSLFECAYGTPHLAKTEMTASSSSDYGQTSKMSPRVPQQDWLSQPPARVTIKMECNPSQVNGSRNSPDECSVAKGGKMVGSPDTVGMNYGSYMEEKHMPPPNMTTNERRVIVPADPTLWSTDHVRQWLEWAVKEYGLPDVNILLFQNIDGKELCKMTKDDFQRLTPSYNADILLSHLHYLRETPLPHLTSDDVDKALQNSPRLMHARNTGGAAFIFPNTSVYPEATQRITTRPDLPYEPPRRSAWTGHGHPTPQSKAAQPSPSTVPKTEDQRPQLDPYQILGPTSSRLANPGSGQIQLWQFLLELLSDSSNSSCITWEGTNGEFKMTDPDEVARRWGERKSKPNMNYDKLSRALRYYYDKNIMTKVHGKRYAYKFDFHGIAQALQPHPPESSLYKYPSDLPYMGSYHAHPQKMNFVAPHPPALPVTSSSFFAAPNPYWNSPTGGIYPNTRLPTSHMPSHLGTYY
# How it was run: as §1
# [5] = biological target: ELF1 (Homo sapiens, UniProt P32519 1-619); settings: protein: recombinant; tags: N-terminal GST; dsDNA, one strand shown
# ELF1, sequence (P32519 whole entry): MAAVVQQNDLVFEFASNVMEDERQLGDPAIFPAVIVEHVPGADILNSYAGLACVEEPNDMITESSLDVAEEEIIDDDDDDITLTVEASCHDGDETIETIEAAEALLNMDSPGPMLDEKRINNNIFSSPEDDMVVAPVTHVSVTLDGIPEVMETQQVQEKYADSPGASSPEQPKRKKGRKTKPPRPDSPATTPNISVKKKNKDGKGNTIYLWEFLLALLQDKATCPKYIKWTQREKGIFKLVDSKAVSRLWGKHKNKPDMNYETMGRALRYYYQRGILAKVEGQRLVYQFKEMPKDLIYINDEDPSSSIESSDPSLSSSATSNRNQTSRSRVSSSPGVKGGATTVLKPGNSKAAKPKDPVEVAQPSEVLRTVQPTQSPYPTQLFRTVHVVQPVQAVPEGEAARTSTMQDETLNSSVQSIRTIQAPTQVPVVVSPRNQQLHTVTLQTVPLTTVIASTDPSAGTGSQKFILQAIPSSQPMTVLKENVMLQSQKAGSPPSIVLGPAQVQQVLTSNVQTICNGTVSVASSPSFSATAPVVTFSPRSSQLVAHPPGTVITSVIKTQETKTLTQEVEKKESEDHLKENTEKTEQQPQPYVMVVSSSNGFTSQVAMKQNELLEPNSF
# How it was run: as §1
# [6] = biological target: T5, EHF (Homo sapiens, UniProt Q9NZC4 1-300); settings: protein: recombinant; tags: N-terminal GST; dsDNA, one strand shown
# T5 sequence: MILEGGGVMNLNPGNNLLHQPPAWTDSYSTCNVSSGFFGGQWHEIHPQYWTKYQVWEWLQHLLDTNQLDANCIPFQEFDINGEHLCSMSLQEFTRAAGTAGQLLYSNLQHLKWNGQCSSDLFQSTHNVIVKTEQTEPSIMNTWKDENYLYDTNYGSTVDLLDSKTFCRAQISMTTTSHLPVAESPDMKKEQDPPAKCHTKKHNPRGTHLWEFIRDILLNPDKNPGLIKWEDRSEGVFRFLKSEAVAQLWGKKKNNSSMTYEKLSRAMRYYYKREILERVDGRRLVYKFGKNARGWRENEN
# How it was run: as §1
# [7] = biological target: SPI1 (Homo sapiens, UniProt P17947 1-270); settings: protein: recombinant; tags: N-terminal GST; dsDNA, one strand shown
# How it was run: as §1
# [8] = biological target: SPIB (Homo sapiens, UniProt Q01892 1-262); settings: protein: recombinant; tags: N-terminal GST; dsDNA, one strand shown
# SPIB, sequence (Q01892 whole entry): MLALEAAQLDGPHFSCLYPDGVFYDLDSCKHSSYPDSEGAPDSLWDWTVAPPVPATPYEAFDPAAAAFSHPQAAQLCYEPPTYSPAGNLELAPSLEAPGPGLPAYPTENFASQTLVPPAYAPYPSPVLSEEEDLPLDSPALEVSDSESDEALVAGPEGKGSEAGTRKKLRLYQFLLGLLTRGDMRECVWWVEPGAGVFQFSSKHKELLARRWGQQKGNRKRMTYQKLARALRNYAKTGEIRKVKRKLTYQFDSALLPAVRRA
# How it was run: as §1
# [9] = biological target: T6, ELK3 (Homo sapiens, UniProt P41970 1-407); settings: protein: recombinant; tags: N-terminal GST; dsDNA, one strand shown
# T6 sequence: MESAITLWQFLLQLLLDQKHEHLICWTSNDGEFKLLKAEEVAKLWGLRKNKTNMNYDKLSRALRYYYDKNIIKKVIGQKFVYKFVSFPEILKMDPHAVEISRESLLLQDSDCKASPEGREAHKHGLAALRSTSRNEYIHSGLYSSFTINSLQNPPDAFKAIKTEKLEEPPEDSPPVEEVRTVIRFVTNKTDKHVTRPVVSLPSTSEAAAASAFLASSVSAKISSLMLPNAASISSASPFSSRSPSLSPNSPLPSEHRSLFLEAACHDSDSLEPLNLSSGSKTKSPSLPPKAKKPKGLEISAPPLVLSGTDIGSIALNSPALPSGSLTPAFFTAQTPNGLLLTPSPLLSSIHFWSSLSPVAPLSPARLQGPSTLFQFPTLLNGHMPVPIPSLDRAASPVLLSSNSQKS
# How it was run: as §1
# [10] = biological target: T7, FEV (Homo sapiens, UniProt Q99581 1-238); settings: protein: recombinant; tags: N-terminal GST; dsDNA, one strand shown
# T7 sequence: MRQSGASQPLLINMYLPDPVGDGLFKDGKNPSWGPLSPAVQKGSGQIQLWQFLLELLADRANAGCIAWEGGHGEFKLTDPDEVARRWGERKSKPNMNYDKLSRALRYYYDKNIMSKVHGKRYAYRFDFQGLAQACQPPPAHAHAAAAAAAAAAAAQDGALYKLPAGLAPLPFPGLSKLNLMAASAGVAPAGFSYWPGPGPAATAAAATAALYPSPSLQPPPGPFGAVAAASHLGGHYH
# How it was run: as §1
# [11] = biological target: ETV5 (Homo sapiens, UniProt P41161 1-510); settings: protein: recombinant; tags: N-terminal GST; dsDNA, one strand shown
# ETV5, sequence (P41161 whole entry): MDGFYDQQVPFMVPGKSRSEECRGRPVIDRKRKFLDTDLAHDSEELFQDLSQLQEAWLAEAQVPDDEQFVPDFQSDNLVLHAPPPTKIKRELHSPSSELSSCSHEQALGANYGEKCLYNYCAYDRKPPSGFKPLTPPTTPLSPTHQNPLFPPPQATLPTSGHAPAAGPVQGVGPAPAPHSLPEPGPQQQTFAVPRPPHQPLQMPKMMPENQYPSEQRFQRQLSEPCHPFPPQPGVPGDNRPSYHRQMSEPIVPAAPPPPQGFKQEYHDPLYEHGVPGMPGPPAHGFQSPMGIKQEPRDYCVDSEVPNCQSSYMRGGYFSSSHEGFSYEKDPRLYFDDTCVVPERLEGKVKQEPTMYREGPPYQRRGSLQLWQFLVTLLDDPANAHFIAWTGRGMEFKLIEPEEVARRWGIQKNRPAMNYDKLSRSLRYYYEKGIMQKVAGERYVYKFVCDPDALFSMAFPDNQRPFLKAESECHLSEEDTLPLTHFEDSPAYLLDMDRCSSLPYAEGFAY
# How it was run: as §1
# [12] = biological target: HSF1 (Homo sapiens, UniProt Q00613 1-529); settings: protein: recombinant; tags: N-terminal GST; chain copies: 3; dsDNA, one strand shown
# HSF1, sequence (Q00613 whole entry): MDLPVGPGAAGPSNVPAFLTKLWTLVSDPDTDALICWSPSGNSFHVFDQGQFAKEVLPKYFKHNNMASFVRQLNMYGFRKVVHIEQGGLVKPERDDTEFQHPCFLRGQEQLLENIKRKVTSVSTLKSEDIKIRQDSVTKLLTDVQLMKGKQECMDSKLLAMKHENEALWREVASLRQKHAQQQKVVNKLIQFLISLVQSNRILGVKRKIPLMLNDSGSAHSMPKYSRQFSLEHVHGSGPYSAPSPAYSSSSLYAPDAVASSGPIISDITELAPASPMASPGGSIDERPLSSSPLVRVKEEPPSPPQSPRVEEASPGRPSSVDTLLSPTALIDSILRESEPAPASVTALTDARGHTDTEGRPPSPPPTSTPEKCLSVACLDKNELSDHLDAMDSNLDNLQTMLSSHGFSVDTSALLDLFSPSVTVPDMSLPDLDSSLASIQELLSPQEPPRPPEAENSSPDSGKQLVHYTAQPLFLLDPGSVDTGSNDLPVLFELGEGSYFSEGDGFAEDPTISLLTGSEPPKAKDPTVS
# How it was run: as §1
# [13] = biological target: T8, SPIC (Homo sapiens, UniProt Q8N5J4 1-248); settings: protein: recombinant; tags: N-terminal GST; dsDNA, one strand shown
# T8 sequence: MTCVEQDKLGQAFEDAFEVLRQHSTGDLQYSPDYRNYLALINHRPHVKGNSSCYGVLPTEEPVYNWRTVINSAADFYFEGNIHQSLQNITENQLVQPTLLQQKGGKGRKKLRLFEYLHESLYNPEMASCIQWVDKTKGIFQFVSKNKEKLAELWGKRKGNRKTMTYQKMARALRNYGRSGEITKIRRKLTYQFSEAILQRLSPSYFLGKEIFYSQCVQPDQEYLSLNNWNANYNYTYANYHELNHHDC
# How it was run: as §1
# [14] = biological target: ELF4 (Homo sapiens, UniProt Q99607 1-663); settings: protein: recombinant; tags: N-terminal GST; dsDNA, one strand shown
# ELF4, sequence (Q99607 whole entry): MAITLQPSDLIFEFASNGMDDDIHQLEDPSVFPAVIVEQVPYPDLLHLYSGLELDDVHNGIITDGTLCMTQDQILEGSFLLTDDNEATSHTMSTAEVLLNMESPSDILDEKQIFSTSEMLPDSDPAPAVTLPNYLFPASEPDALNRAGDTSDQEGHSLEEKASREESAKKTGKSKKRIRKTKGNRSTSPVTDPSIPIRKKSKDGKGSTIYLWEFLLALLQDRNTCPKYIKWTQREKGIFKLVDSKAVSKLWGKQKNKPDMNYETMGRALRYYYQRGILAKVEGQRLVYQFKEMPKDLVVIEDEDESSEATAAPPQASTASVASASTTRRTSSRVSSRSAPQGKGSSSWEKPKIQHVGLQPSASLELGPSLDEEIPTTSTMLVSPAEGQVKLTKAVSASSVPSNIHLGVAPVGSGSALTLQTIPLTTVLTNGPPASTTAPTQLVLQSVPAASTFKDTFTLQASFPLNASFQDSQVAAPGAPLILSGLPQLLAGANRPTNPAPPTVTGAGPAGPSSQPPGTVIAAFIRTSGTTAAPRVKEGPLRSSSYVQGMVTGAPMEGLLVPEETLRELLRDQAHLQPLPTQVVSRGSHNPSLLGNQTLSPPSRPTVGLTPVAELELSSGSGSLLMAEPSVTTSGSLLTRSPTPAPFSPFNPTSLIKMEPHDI
# How it was run: as §1
# [15] = biological target: T9, ELK4 (Homo sapiens, UniProt P28324-2 1-405); settings: protein: recombinant; tags: N-terminal GST; dsDNA, one strand shown
# T9 sequence: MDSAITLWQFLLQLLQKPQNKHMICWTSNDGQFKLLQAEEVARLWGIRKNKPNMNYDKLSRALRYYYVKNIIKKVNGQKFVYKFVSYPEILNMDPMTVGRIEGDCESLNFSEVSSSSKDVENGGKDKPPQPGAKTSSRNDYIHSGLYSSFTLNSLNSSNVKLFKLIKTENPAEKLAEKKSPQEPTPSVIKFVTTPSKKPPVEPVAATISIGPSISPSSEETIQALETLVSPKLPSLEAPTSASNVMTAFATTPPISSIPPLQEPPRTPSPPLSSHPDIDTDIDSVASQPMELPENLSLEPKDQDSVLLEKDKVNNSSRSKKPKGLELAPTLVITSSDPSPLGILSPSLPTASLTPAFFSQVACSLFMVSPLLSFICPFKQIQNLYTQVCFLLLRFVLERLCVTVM
# How it was run: as §1
# [16] = biological target: T10, ETV2 (Homo sapiens, UniProt O00321 1-342); settings: protein: recombinant; tags: N-terminal GST; dsDNA, one strand shown
# T10 sequence: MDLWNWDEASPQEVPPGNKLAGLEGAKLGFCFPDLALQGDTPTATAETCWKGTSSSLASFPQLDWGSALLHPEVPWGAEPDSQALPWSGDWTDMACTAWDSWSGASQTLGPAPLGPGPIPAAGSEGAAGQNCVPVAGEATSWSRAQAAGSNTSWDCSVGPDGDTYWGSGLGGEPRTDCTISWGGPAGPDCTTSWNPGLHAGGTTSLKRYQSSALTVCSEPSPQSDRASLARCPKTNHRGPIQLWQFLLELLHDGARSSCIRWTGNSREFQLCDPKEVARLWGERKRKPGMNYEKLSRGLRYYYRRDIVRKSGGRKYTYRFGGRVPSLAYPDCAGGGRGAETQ
# How it was run: as §1
# [17] = biological target: T11, ELF3 (Homo sapiens, UniProt P78545 1-371); settings: protein: recombinant; tags: N-terminal GST; dsDNA, one strand shown
# T11 sequence: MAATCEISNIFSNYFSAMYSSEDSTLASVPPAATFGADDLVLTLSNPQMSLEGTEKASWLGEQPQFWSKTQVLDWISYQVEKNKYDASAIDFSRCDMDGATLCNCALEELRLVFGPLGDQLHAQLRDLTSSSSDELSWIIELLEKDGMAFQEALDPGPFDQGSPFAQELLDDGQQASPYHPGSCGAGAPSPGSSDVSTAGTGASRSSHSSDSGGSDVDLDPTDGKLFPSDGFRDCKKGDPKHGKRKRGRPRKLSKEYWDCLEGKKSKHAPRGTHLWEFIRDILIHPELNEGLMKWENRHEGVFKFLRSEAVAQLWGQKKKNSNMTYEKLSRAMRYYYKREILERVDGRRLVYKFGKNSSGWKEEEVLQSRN
# How it was run: as §1
# [18] = biological target: CRX (Homo sapiens, UniProt O43186 1-299); settings: protein: recombinant; tags: N-terminal GST; dsDNA, one strand shown
# CRX, sequence (O43186 whole entry): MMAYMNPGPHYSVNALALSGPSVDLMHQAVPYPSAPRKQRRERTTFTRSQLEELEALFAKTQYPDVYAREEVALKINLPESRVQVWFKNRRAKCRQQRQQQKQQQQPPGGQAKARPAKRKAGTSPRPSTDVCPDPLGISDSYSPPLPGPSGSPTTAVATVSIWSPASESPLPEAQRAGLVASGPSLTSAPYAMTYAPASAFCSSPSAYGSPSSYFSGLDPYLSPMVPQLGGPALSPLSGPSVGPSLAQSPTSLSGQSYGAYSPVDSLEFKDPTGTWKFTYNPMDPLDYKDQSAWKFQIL
# How it was run: as §1
# [19] = biological target: ETV1 (Homo sapiens, UniProt P50549 1-477); settings: protein: recombinant; tags: N-terminal GST; dsDNA, one strand shown
# ETV1, sequence (P50549 whole entry): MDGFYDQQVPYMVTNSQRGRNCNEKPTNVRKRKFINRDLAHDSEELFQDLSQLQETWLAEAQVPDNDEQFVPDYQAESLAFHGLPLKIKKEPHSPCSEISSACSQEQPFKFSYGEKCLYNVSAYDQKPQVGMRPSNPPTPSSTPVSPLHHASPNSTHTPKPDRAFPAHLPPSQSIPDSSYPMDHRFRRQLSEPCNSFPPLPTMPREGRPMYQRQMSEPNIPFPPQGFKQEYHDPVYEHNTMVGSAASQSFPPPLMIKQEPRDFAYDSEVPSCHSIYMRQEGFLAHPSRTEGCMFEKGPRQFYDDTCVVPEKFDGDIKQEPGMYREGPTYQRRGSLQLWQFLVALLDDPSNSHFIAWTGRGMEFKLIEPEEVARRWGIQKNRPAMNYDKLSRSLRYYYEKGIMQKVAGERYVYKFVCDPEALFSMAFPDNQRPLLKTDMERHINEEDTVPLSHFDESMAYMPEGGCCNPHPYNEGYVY
# How it was run: as §1
sequence,measurement,setting,value
CGATCT,binding signal,[1],"1.37 fold enrichment (6-mer frequency, TF over GST control)"
same,binding signal,[2],"1.25 fold enrichment (6-mer frequency, TF over GST control)"
same,binding signal,[3],"1.29 fold enrichment (6-mer frequency, TF over GST control)"
same,binding signal,[4],"1.28 fold enrichment (6-mer frequency, TF over GST control)"
same,binding signal,[5],"1.3 fold enrichment (6-mer frequency, TF over GST control)"
same,binding signal,[6],"1.32 fold enrichment (6-mer frequency, TF over GST control)"
same,binding signal,[7],"1.22 fold enrichment (6-mer frequency, TF over GST control)"
same,binding signal,[8],"1.3 fold enrichment (6-mer frequency, TF over GST control)"
same,binding signal,[9],"1.3 fold enrichment (6-mer frequency, TF over GST control)"
same,binding signal,[10],"1.32 fold enrichment (6-mer frequency, TF over GST control)"
same,binding signal,[11],"1.36 fold enrichment (6-mer frequency, TF over GST control)"
same,binding signal,[12],"1.54 fold enrichment (6-mer frequency, TF over GST control)"
same,binding signal,[13],"1.46 fold enrichment (6-mer frequency, TF over GST control)"
same,binding signal,[14],"1.37 fold enrichment (6-mer frequency, TF over GST control)"
same,binding signal,[15],"1.38 fold enrichment (6-mer frequency, TF over GST control)"
same,binding signal,[16],"1.27 fold enrichment (6-mer frequency, TF over GST control)"
same,binding signal,[17],"1.41 fold enrichment (6-mer frequency, TF over GST control)"
same,binding signal,[18],"1.52 fold enrichment (6-mer frequency, TF over GST control)"
same,binding signal,[19],"1.24 fold enrichment (6-mer frequency, TF over GST control)"
